The structures appear in SMILES notation. The list shows a part of the results. A number with no mark means an inactive call. Cut-off read from the data, not from the text of the source: active = activation above about 21%; inactive = the rest.

The target of this experiment is Sphingosine 1-phosphate receptor 1 (Homo sapiens) (UniProt P21453). Description: activation of human S1P1 receptor – cell-based, counter-screen for S1P4 agonist project (AID 1563).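 Note: 0% = vehicle wells and 100% = reference agonist.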 To be noted: S1P1 agonist cell-based assay, at 4.98 µM, stronger effect = higher value.
Chain of Sphingosine 1-phosphate receptor 1 (Homo sapiens) (P21453 whole entry, looked up): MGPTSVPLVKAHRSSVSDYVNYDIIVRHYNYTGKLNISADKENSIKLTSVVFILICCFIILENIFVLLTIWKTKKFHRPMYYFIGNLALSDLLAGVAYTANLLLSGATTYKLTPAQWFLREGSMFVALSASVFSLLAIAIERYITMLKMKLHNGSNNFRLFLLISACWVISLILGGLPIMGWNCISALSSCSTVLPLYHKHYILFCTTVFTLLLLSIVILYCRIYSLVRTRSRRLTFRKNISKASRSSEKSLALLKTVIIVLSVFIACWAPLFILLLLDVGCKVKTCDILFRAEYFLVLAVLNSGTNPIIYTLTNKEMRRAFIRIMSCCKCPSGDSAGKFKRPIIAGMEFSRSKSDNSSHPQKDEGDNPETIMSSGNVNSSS

As for `CC(C)N(CC#CCC1(O)c2ccccc2-c2ccccc21)C(C)C`, the activation was 1.18%.
